This note sets out measurements from PubChem BioAssay (NCI).

Each structure is given as a SMILES string. This is part of a sample that, as a whole, favours compounds with a hit. Of some 83,000 tested, about 20% had one in any assay.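 Cells were grown in 96-well plates and exposed to the test compound at a single concentration for 48 hours; results are reported as percent growth, with values below 10 considered active.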 Values without a mark were called inactive. Calls of active or inactive are those of the source.

Among the test systems are DU-145 prostate; K-562 leukemia; MALME-3M melanoma; MDA-MB-231 breast; RXF 393 renal; SF-268 CNS; SF-295 CNS; SF-539 CNS; UACC-257 melanoma; M14 melanoma.
Holding throughout (assay): NCI-60 one-dose screen, 48 h (100 = growth as untreated, 0 = no growth, -100 = all killed)
Holding throughout (conditions): 10 µM

Regarding `O=c1ccc2nc(-c3ccccc3)nn(-c3ccccc3)c-2c1`, the growth in the experiment on DU-145 prostate was -95.4% (active); in the experiment on K-562 leukemia it was -39% (active); in the experiment on MALME-3M melanoma it was -92.5% (active); with MDA-MB-231 breast, 76.3%; in the experiment on RXF 393 renal, -92.8% (active); in the experiment on SF-268 CNS, 70.5%. The growth is 23.9% in the experiment with SF-295 CNS, 105% in the experiment with SF-539 CNS, -97.3% (active) in the experiment on UACC-257 melanoma and 51.2% in the experiment on M14 melanoma.

For the compound `COc1cc2ccnc(C=O)c2cc1OC`, the growth was 69.8% with DU-145 prostate; 31.2% in the experiment on K-562 leukemia; 58.8% in the experiment with MALME-3M melanoma; 75.3% in the experiment with MDA-MB-231 breast; 67.6% with RXF 393 renal; 92% in the experiment with SF-268 CNS. Further, the growth in the experiment on SF-295 CNS was 96.5%; in the experiment on SF-539 CNS, 65.6%; in the experiment with UACC-257 melanoma it was 83.2%; with M14 melanoma it was 67.8%.

Turning to `Cc1ccccc1[P+](Cc1ccccc1)(c1ccccc1)c1ccccc1`, the growth in the experiment on DU-145 prostate is 41%; in the experiment with K-562 leukemia, 7.69% (active); in the experiment on MALME-3M melanoma it was -1.44% (active); in the experiment with MDA-MB-231 breast, 40.7%; in the experiment with RXF 393 renal it was 64.6%; with SF-268 CNS, 33.9%. Besides, the growth in the experiment with SF-295 CNS was 11%; with SF-539 CNS, 35.4%; in the experiment with UACC-257 melanoma, -26.7% (active); with M14 melanoma, 15.1%.

`C[C@@H]1C(=O)N(C[C@H](Cc2ccccc2)NC(=O)OCc2ccccc2)[C@]1(Cc1ccccc1)C(=O)OCc1ccccc1`: the growth with DU-145 prostate was 78.2%; with K-562 leukemia, 26.1%; with MALME-3M melanoma, 35.9%; with MDA-MB-231 breast it was 58.8%; with RXF 393 renal, 42.2%; with SF-268 CNS, 52.2%. Further, the growth in the experiment with SF-295 CNS was 30%; with SF-539 CNS it was 64.6%; in the experiment with UACC-257 melanoma, 32.1%; in the experiment with M14 melanoma it was 40.7%.

As for `c1ccc(COCC[P+](c2ccccc2)(c2ccccc2)c2ccccc2)cc1`, the growth with DU-145 prostate is 15%; in the experiment with K-562 leukemia, 3.16% (active); with MALME-3M melanoma, 4.01% (active); with MDA-MB-231 breast it was 5.14% (active); with RXF 393 renal it was 29.6%; in the experiment on SF-268 CNS, 15.4%. Also, the growth in the experiment with SF-295 CNS was -46% (active); in the experiment with SF-539 CNS it was 18.5%; in the experiment with UACC-257 melanoma, -22.7% (active); with M14 melanoma, 10.9%.

Consider `CNC(=O)c1cc(Oc2ccc(NC(=O)Nc3ccc(Cl)c(C(C)(C)C)c3)c(F)c2)ccn1`, for which the growth in the experiment with DU-145 prostate was 60.8%; in the experiment with K-562 leukemia, 19%; with MALME-3M melanoma, 0.423% (active); with MDA-MB-231 breast it was 48.4%; with RXF 393 renal, 90%; with SF-268 CNS, 59.1%. Moreover, the growth was 24.5% in the experiment on SF-295 CNS, 46.6% in the experiment with SF-539 CNS, 20.7% in the experiment on UACC-257 melanoma and 22.4% in the experiment with M14 melanoma.

Regarding `COc1cccc2c1O/C(=C\c1ccc([N+](=O)[O-])s1)C2=O`, the growth was 80.4% in the experiment with DU-145 prostate; 8.38% (active) in the experiment on K-562 leukemia; 88.6% with MALME-3M melanoma; 55.4% in the experiment with MDA-MB-231 breast; 25.7% with RXF 393 renal; 12.5% in the experiment with SF-268 CNS. The growth in the experiment with SF-295 CNS is 97.2%; with SF-539 CNS it was 55.7%; in the experiment on UACC-257 melanoma, 65.2%; with M14 melanoma, 48.1%.

For the compound `C#C[C@]1(O)CC[C@H]2[C@@H]3CC[C@H]4CC(F)(F)CC[C@]4(C)[C@H]3CC[C@@]21C`, the growth was 61.2% in the experiment with DU-145 prostate; 76.2% with K-562 leukemia; 88% in the experiment on MALME-3M melanoma; 101% with MDA-MB-231 breast; 86.4% in the experiment on RXF 393 renal; 92.9% with SF-268 CNS. In addition, the growth was 69.1% with SF-295 CNS, 54.6% with SF-539 CNS, 78.3% in the experiment with UACC-257 melanoma and 80.4% in the experiment on M14 melanoma.

Take `CCCCc1ccc(NC(=O)N(CCCl)N=O)cc1`: the growth with DU-145 prostate was 106%; in the experiment with K-562 leukemia, 88.1%; in the experiment with MALME-3M melanoma it was 101%; with MDA-MB-231 breast, 107%; in the experiment on RXF 393 renal, 93.4%; in the experiment on SF-268 CNS, 79.3%. For the same compound, the growth with SF-295 CNS is 73.9%; with SF-539 CNS, 82.2%; in the experiment with UACC-257 melanoma it was 103%; in the experiment with M14 melanoma, 99.2%.

As to `O=C1NN(c2ccccc2)C(c2cccnc2)=N/C1=C\c1cccnc1`, the growth in the experiment with DU-145 prostate is 93.1%; with K-562 leukemia, 102%; with MALME-3M melanoma, 105%; in the experiment on MDA-MB-231 breast it was 92.6%; with RXF 393 renal it was 99.5%; with SF-268 CNS, 89.4%. Further, the growth in the experiment with SF-295 CNS is 95.1%; in the experiment on SF-539 CNS, 102%; in the experiment on UACC-257 melanoma, 105%; in the experiment with M14 melanoma, 91.7%.

Take `O=C(NC1CCCC1)c1ccc(N2CCC(NCc3cccc(C(F)(F)F)c3)CC2)cc1`: the growth is 91.2% in the experiment with DU-145 prostate; 38% in the experiment with K-562 leukemia; 70.3% with MALME-3M melanoma; 78.1% in the experiment on MDA-MB-231 breast; 79.1% with RXF 393 renal; 90.3% in the experiment with SF-268 CNS. Besides, the growth in the experiment with SF-295 CNS was 96.3%; in the experiment on SF-539 CNS it was 97.6%; in the experiment with UACC-257 melanoma, 91.3%; in the experiment on M14 melanoma, 77.5%.

For `CCN(CC)CCOC(=O)c1ccc(NC(=O)Nc2cccc(Cl)c2)cc1`, the growth with DU-145 prostate is 105%; in the experiment on K-562 leukemia, 91.1%; in the experiment with MALME-3M melanoma it was 97.6%; with MDA-MB-231 breast, 93.7%; in the experiment on RXF 393 renal it was 99.4%; with SF-268 CNS it was 97.3%. For the same compound, the growth is 93% with SF-295 CNS, 98.7% in the experiment on SF-539 CNS, 91% in the experiment on UACC-257 melanoma and 103% in the experiment with M14 melanoma.

For the compound `COc1ccc(-c2nsc3c2NC(=O)CC3c2ccc(Cl)cc2)cc1` (stereo not given), the growth with DU-145 prostate is 98.4%; with K-562 leukemia, 66.6%; with MALME-3M melanoma it was 78%; with MDA-MB-231 breast, 94.9%; in the experiment on RXF 393 renal, 105%; with SF-268 CNS, 97.2%. In addition, the growth with SF-295 CNS was 79.2%; in the experiment with SF-539 CNS, 92.5%; with UACC-257 melanoma it was 82.5%; with M14 melanoma it was 84.4%.
